Test results: PubChem BioAssay AID588405 (Sanford-Burnham Center for Chemical Genomics, 2011)
Among all 360,000 compounds or so, about 6,200 (1.7%) were called active.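 How the source made its calls: active means inhibition of at least 50% at 20 µM; inactive means the rest.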 Many of the other results were omitted from the sample, so actives are more common in it than they were.

Experiment: inhibition of PEG-3 promoter activity – cell-based, HeLa, luciferase luminescence, primary screen (AID 588405)
Conditions: HeLa PEG-Prom luciferase reporter, overnight, at 20 µM, active compounds read high

SMILES	inhibition
Cc1cccc(-c2nc3ccc(C(=O)NCCN4CCN(C)CC4)cc3nc2-c2cccc(C)c2)c1	103% (active)
O=C(c1ccc(F)cc1)n1c(=S)nc2ccccn21	-101% (inactive)
CCOC1=C2[C@H]([C@H]3C(=O)N(c4ccccc4)C(=O)[C@H]3C1)[C@@H](c1ccccc1)N(S(=O)(=O)c1ccc(C)cc1)[C@H]2c1ccccc1	16.4% (inactive)
O=C(C1=C(O)C(=O)N(CCOCCO)C1c1ccccn1)c1cccs1 (stereo not drawn)	-2.88% (inactive)
COc1cccc(-c2cnc(C(O)c3ccccc3OC)[nH]2)c1 (stereo not drawn)	-9.16% (inactive)
Cc1cccc(C(=O)OC(C)CN2CCN(C)CC2)c1 (stereo not drawn)	-101% (inactive)
CCC(C)C(CO)NC(=O)/C=C/[C@H]1O[C@@H](n2cnc3c(NC(=O)c4ccccc4)ncnc32)[C@H](O)[C@@H]1O (stereo partly drawn)	10.6% (inactive)
Cc1ccc(C(=O)O/N=C(\N)c2ccccn2)cc1Cl	62.4% (active)
Cn1c(CCC(=O)Nc2ccccc2F)nnc1SCC(=O)Nc1ccccc1Cl	3.9% (inactive)
COC(=O)Cn1nc(-c2ccccc2)c2cc(Cl)ccc21	13.3% (inactive)
CC1(C)C2CCC1(C)C(OC(=O)c1ccc(O)cc1)C2 (stereo not drawn)	-14.1% (inactive)
COc1cccc(/C=C2\SC(=S)N(CCCC(=O)N3CCOCC3)C2=O)c1	-13.7% (inactive)
COC(=O)c1ccc(OCC(=O)NC(C)(C)C)cc1	-42.5% (inactive)
CSc1nnnn1-c1c(C)cc(C)cc1C	7.96% (inactive)
O=C(NCc1ccco1)c1cccc(-c2ccc3nncn3c2)c1	6.82% (inactive)
Cc1nc2c(OCC(=O)C(C)(C)C)cccn2c1N(C)Cc1cccs1	-4.66% (inactive)
COc1cc(Cn2c3ccc(NC(=O)CC(C)c4ccccc4)cc3c(=O)n2C)ccc1F (stereo not drawn)	12.9% (inactive)
CCCC(=O)N1CCC1(C)C(=O)NS(=O)(=O)c1ccc(Cl)cc1 (stereo not drawn)	3.54% (inactive)
CCn1c(=O)c(=O)[nH]c2c(=O)oc3ccc(S(=O)(=O)Nc4ccc(OC)cc4)cc3c21	-5.21% (inactive)
COc1ccc([N+](=O)[O-])cc1NCC(=O)c1ccc(C)cc1	-17.2% (inactive)
CC1=C(C(=O)N2CCOCC2)CC(CC(=O)NCCCN(C)C)C(=O)N1Cc1ccc(C(C)(C)C)cc1 (stereo not drawn)	-10.2% (inactive)
CC(C)Cc1ccc(-c2cc3nc(NCc4cccc(Cl)c4)ccn3n2)cc1	-178% (inactive)

SMILES	inhibition
CCOC(=O)c1ccc(-c2ccc3ncnc(N(C)Cc4sccc4C)c3c2)o1	31.1% (inactive)
CC(C)CN(C(=O)COC(=O)c1ccc2ccccc2c1)c1c(N)n(Cc2ccccc2)c(=O)[nH]c1=O	86.1% (active)
Cn1c(=O)[nH]c(=O)c2c1nc(N1CCN(C(c3ccccc3)c3ccccc3)CC1)n2CCO	74.6% (active)
c1ccc(-n2cccc2)c(N2CCCCC2)c1	2.67% (inactive)
CS(=O)(=O)c1cccc(-c2ccc3nncn3c2)c1	-2.9% (inactive)
Nc1cc(=O)c2[nH]cnc2[nH]1	-0.63% (inactive)
CC(=O)Oc1ccc(Cn2c(C)c(C(=O)NCc3ccc(C#N)cc3)sc2=O)cc1	9.61% (inactive)
O=C(CCl)Nc1cccc(CP(=O)(c2ccccc2)c2ccccc2)c1	22.4% (inactive)
CNc1cncc(-c2ccc(NS(C)(=O)=O)cc2)n1	21.2% (inactive)
CC(C)CN1CCC1(C)C(=O)Nc1ccc(OC(F)F)cc1 (stereo not drawn)	3.35% (inactive)
Cc1cc(Br)ccc1NC(=O)c1sc2ncn(CC(=O)N3CCN(c4ccccn4)CC3)c(=O)c2c1C	1.76% (inactive)
COCC(C)NC(=O)COc1nncc2ccccc12 (stereo not drawn)	0.55% (inactive)
CCCCn1nnnc1C(c1cccc(OC)c1OC)N1CCN(C/C=C/c2ccccc2)CC1 (stereo not drawn)	-3.54% (inactive)
O=C(Nc1ccc(F)cc1)c1ccc(S(=O)(=O)NCc2cccnc2)cc1	-20.7% (inactive)
CCOc1c(Nc2cccc(Cl)c2)c(=O)c1=O	19% (inactive)
Nc1ncnc2c1ncn2[C@@H]1O[C@H](C(=O)NCC(F)(F)F)[C@@H](O)[C@H]1O	4.09% (inactive)
O=C1c2ccccc2C2=Nc3ccccc3SC(c3ccccc3F)C12 (stereo not drawn)	50.8% (active)
OC[C@H]1O[C@@H](c2nc(-c3nc(-c4ccc(F)cc4)no3)cs2)[C@H](O)[C@@H](O)[C@H]1O	-42.8% (inactive)
COc1ccc(CCCNC(=O)C2Cc3c(-c4cccc(C(N)=O)c4)ccnc3O2)cc1 (stereo not drawn)	14.7% (inactive)
CCOc1cc2[nH]c(=S)n(Cc3ccc(C(=O)NCCOC)cc3)c(=O)c2cc1OCC	9.27% (inactive)
Cc1csc2ncc(C(=O)N(Cc3ccccc3)c3ccccn3)c(=O)n12	81.4% (active)
COc1cc(F)ccc1-c1cc(C(=O)NCC2CCCCC2)[nH]n1	-33.4% (inactive)

SMILES	inhibition
C[C@H](NC(=O)CC[C@H]1O[C@@H](n2ccc(=O)[nH]c2=O)[C@H](O)[C@@H]1O)c1cccc2ccccc12	6.63% (inactive)
O=C(N=C1SC2CS(=O)(=O)CC2N1c1cc(Cl)ccc1Cl)C1CC1 (stereo not drawn)	3.34% (inactive)
OC[C@@H]1CN(Cc2cccs2)C[C@H](n2cnc3c(Nc4ccccc4)ncnc32)O1	-9.51% (inactive)
CCOC(=O)c1ccccc1NC(=O)CSc1nc2c(sc(=S)n2CC)c(=O)[nH]1	8.72% (inactive)
CCOC(=O)Nc1ccc2c(c1)N(C(=O)CN1CCN3CCCC3C1)c1ccccc1CC2 (stereo not drawn)	0.5% (inactive)
Cc1nc2ccccc2nc(C)c1=NOCc1ccc(Cl)cc1Cl	29.6% (inactive)
O=[N+]([O-])/C=C/c1ccc2c(ccn2Cc2ccccc2)c1	107% (active)
Cc1ccc2c(C(=O)CN3CCCC3)c(C)[nH]c2c1	7.2% (inactive)
CCOC(=O)N1CCC(NC(=O)c2ccc3nc(N4CCOCC4)sc3c2)CC1	16.9% (inactive)
O=C(Nc1ccccc1Cl)/C(Cl)=C(\Cl)S(=O)c1ccccc1 (stereo not drawn)	108% (active)
Nc1ncnc2c1ncn2[C@@H]1O[C@H](C(=O)N2CCCN(Cc3ccccc3F)CC2)[C@@H](O)[C@H]1O	3.41% (inactive)
COC(=O)CCCCC1=CCC2C(=O)C=C(O)C2C1 (stereo not drawn)	0.22% (inactive)
COc1ccc(-c2[nH]ncc2/C=N/NC(=O)c2cc(Br)ccc2O)c(OC)c1	5.43% (inactive)
Cc1nc2c(OCc3cccc(Cl)c3)cccn2c1N(C)CC1CC1	-12.2% (inactive)
CCc1nc2c(OCc3ccccc3)cccn2c1N(C)C(=O)c1ccco1	11.6% (inactive)
Clc1ccccc1Nc1nc(NCc2cccs2)nc2ccsc12	7.17% (inactive)
CCN(CCN(C)C)C(=O)c1ccc2nc(C)c(N(C)C(=O)CCc3ccccc3)n2c1	-8.8% (inactive)
COc1ccc(NC(=O)/C(N=Nc2cccc(S(=O)(=O)Nc3ccc(SC(F)F)cc3)c2)=C(\C)O)cc1	50.3% (active)
COc1ccc(CN2CCCCC2C)cc1OC (stereo not drawn)	11.9% (inactive)
Nc1ccccc1SC(C[N+](=O)[O-])c1ccccc1 (stereo not drawn)	63.5% (active)
COc1ccc(OC)c(NC(=O)C2(C)CCN2C(=O)Cc2ccccc2)c1 (stereo not drawn)	0.38% (inactive)
CC(=O)OC[C@@H]1CN(Cc2ccccc2)C[C@H](n2cnc3c(NCc4ccco4)ncnc32)O1	4.43% (inactive)

SMILES	inhibition
Cc1cccc(CS(=O)(=O)c2ncc(Cl)c(C(=O)Nc3ccc(F)cc3)n2)c1	108% (active)
Nc1ncnc2c1ncn2[C@@H]1O[C@H](C(=O)N2CCSC2)[C@@H](O)[C@H]1O	-1.06% (inactive)
O=C(O)C(=Cc1ccc([N+](=O)[O-])cc1)CCc1ccccc1	-9.17% (inactive)
O=C(CSc1nnc(COc2ccc(Cl)cc2)n1Cc1ccco1)N1CCNC1=O	6.82% (inactive)
Cc1ccc(-c2ccc(/C=C(\C#N)C(N)=S)o2)c([N+](=O)[O-])c1	-30.5% (inactive)
Cn1c2ccccc2c(=O)c2c(=O)n(Cc3ccco3)c(COc3ccccc3)nc21	50.5% (active)
NC(N)=N/N=C/c1ccc(OCc2ccc(Cl)cc2Cl)cc1	99.3% (active)
O=c1c2cc(Br)ccc2nc(-c2cccc(Cl)c2)n1O	31.2% (inactive)
Cc1cccc(-n2ncc(Cl)c(Cl)c2=O)c1	109% (active)
Cc1ccc(-c2cnc(C(O)c3cccc(C)c3C)[nH]2)cc1 (stereo not drawn)	-14.4% (inactive)
C=CCc1cccc2cc(C(=O)N3CCN(C(=O)OCC)CC3)c(=O)oc12	22.4% (inactive)
Cc1cc(C)nc(SC(C)C(=O)N/N=C/c2cccs2)n1 (stereo not drawn)	2.36% (inactive)
COc1ccccc1C(=O)NN1C(=O)C2C3C=CC(O3)C2C1=O (stereo not drawn)	17.5% (inactive)
CC(C)CN(C(=O)COC(=O)c1ccc(Cl)c(N)c1)c1c(N)n(Cc2ccccc2)c(=O)[nH]c1=O	-4.65% (inactive)
O=c1[nH]c2ccc(S(=O)(=O)N3CCCC3)cc2[nH]1	3.24% (inactive)
O=C(OC12CC3CC(CC(C3)C1)C2)c1ccc(NCc2cc(O)ccc2O)cc1	82.7% (active)
COc1cccc(-c2ccc3c(c2)N(Cc2ccccc2OC)C(=O)C(C)S3)c1 (stereo not drawn)	-0.98% (inactive)
COc1ccc(C(=O)/C=C/c2ccc(-c3ccccc3)cc2)cc1CSCC(=O)O	98.8% (active)
COc1cc(C(O)c2nc(-c3cccc(C(=O)O)c3)cs2)ccc1F (stereo not drawn)	-37.1% (inactive)
COC(=O)c1cc(NC2c3ccccc3C(=O)N2c2ccc(Cl)cn2)cc(C(=O)OC)c1 (stereo not drawn)	-65.5% (inactive)
CC1(C(=O)NS(=O)(=O)c2cccs2)CCN1C(=O)Cc1ccc(-c2ccccc2)cc1 (stereo not drawn)	1.06% (inactive)
O=C(CC(O)(C(F)(F)F)C(F)(F)F)Nc1ccc(Cl)c(Cl)c1	69.9% (active)
